Test results reported in PubChem BioAssay (NCI).
About 83,000 compounds went through this panel and 20% of them were active in at least one assay; those are over-represented in the sample as a whole.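 How to read the values: 0–100, growth inhibition (40 = 60% inhibited); 0, no net growth; -100 to 0, cell death (-40 = 40% of starting cells died; -100 = all dead).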 A number with no mark means an inactive call. The source made the active and inactive calls. The calls were made as follows: active = growth percent below 10; inactive = the rest.

system: HOP-92 NSCLC; experiment: NCI-60 one-dose screen, 48 h (100 = growth as untreated, 0 = no growth, -100 = all killed); conditions: 10 µM unless noted

| SMILES | growth |
| --- | --- |
| COc1ccc(OC)c(N(CCN2C(=O)c3ccccc3C2=O)C(=O)CCl)c1 | -11.4% (active) |
| O=C(NC1CCN(Cc2ccccc2)CC1)c1cc(C(=O)NC2CCN(Cc3ccccc3)CC2)cc(C(=O)NC2CCN(Cc3ccccc3)CC2)c1 | 54.3% |
| CCOC(=O)c1c(Cl)c2c(n1Cc1ccccc1)-c1oncc1CCC2 | 84.7% |
| O=C(/C=C/c1ccccn1)c1ccc(OCc2nnc(-c3ccc(Cl)cc3)o2)cc1 | 105% |
| CSc1nc2c(c(=O)n1C)N=C1c3ccccc3C(=O)C1C(c1ccccc1)N2 (centres undefined) | 28.7% |
| CC/C=C\C[C@H](O)C/C=C1/C(=O)C=C[C@@H]1C/C=C\CCCC(=O)OCCS(=O)(=O)c1ccccc1 | 110% |
| Cc1cc(Nc2ccc(OCc3ccccc3)cc2)nc2cc(O)ccc12 | 15.8% |
| CSc1nc2c(c(=O)[nH]1)N=C1c3ccccc3C(=O)C1C(c1ccc(F)cc1)N2 (centres undefined) | 58.3% |
| CCOc1ccccc1CN1CCc2nc3cc(C(C)(C)C)[nH]n3c(=O)c2C1 | 112% |
| O=C(NC(=S)Nc1cccc(NC(=S)NC(=O)c2ccccc2)c1)c1ccccc1 | 34.8% |
| CCOC(=O)c1c2c(n3cccc(Cl)c13)C(=O)c1ncccc1C2=O | 87.6% |
| O=C(NN1C(=O)CSC1c1ccc(Cl)cc1)c1[nH]c2ccc(F)cc2c1-c1ccccc1 (centres undefined) | 46.5% |
| COc1ccc(-n2c(C(O)c3ccccc3)nn(CN3CCOCC3)c2=S)cc1 (centres undefined) | 82.6% |
| CCCC(=O)CC(C)=O.CCCC(=O)CC(C)=O.[Cu] | 96.5% |
| COc1ccc(C2Nc3ncnc(N)c3N=C3c4ccccc4C(=O)C32)cc1 (centres undefined) | 55.4% |
| Nc1nc(N)c2c(n1)NC1(C=C(O)c3ccccc31)C1=C(N2)c2ccccc2C1=O (centres undefined) | 87% |
| CCOC(=O)c1cnc2ccc(Cl)cc2c1NCCCN(C)C | 41.1% |
| CCCCCCc1cc2cc(-c3nc4ccccc4[nH]3)c(=Nc3ccccc3C)oc2cc1O | 13.3% |
| OC(c1ccccc1)c1nnc(SCc2ccccc2)n1Cc1ccccc1 (centres undefined) | 58.8% |
| CC(=O)O[C@@H]1/C=C/C(=O)N[C@@H](C)CCC/C=C/[C@@H]2CCC[C@H]21 | 92.9% |

| SMILES | growth |
| --- | --- |
| COc1ccc(C2Nc3nc(OC)n(C)c(=O)c3N=C3c4ccccc4C(=O)C32)cc1 (centres undefined) | 81.9% |
| CN1CCN(c2nc(Nc3ccc(O)cc3)nc3ccccc23)CC1 | 89.6% |
| COc1ccc(/C=C2\SC(=Nc3ccccc3)NC2=O)cc1 | -64.5% (active) |
| CCOC(=O)c1cc2c(n1Cc1cc(OC)c(OC)c(OC)c1)-c1oncc1CCC2 | 129% |
| Cn1c2c(c(=O)[nH]c1=O)NC1=C(C(=O)c3ccccc31)C1(C=C(O)c3ccccc31)N2 (centres undefined) | 75.7% |
| FC(F)(F)c1cccc(Nc2nc(-c3ccccc3)nc3ncccc23)c1 | -67.3% (active) |
| O=C(Nc1ccc(Cl)cc1)c1cc2ccccc2cc1OP(=O)(O)O | -24% (active) |
| COC(=O)/C(=C\c1c(-c2ccccc2)[nH]c2ccccc12)S(C)(=O)=O | 65.4% |
| Nc1ccc(C2c3ccccc3Oc3ccccc32)cc1 | 93.4% |
| N#CC(C#N)=Cc1c(-c2ccccc2)[nH]c2ccccc12 | 45.1% |
| CCCCc1ccc(NS(=O)(=O)c2cc3c4c(c2)CCN4C(=O)CC3)cc1 | 3.41% (active) |
| O=C(CSc1ncccc1C(=O)O)Nc1ccc(Oc2ccccc2)cc1 | 102% |
| N#C/C(=C\c1c(-c2ccccc2)[nH]c2ccccc12)C(=O)c1ccccc1 | 77.5% |
| O=C1/C=C/[C@@H](O)[C@@H]2C[C@@H](O)C[C@H]2/C=C/CCCCO1 | -3.95% (active) |
| CCCC(c1nnnn1C1CCCCC1)N1CCN(C(=O)c2ccco2)CC1 (centres undefined) | 47.6% |
| Nc1nc(Nc2cccc(F)c2)nc2ccccc12 | -2.46% (active) |
| CC(C)(C)c1ccc(C2CC(=O)C3=C(C2)Nc2ccccc2N(C(=O)c2ccccc2Cl)C3c2ccc(F)cc2)cc1 (centres undefined) | 58.5% |
| O=CCCCC(O)C=O (centres undefined) | 107% |
| CN(O)c1nc(N(C)O)nc(N2CCOCC2)n1 | 52.4% |
